# Bioassay records as filed in PubChem.
# DAX1 inh-1: DAX1 (NR0B1) inhibition, primary screen; 370,000 tested, 1.1% active; HEK293T StAR-luciferase reporter, SF-1/DAX-1 repression relief; inhibition, % at 6.8 µM;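 active means inhibition above the mean over all tested compounds plus 3 SD, cut at about 3.6% in these data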;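 further: 0% = DAX-1 cells with DMSO and 100% = cells lacking DAX-1 with DMSO; higher inhibition means more luminescence from relief of DAX-1 repression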
# hgDAF-12 ag: hgDAF-12 agonism, primary luciferase screen; activation, % at 6.8 µM; HEK293 GAL4-hgDAF12 UAS-luciferase reporter, agonist luminescence; normalized to butyrate control; 370,000 tested, 1.8% active;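 active means activation above a cutoff set at the mean of all screened compounds plus 3 SD, cut at about 10% in these data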;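 further: 0% = DMSO wells and 100% = sodium butyrate wells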
# DAX1 inh-2: inhibitors of human orphan nuclear receptor DAX1 (NR0B1) | P51843 | HEK293 Gal4-DAX1 luciferase reporter, luminescence | inhibition, % at 6.75 µM | 340,000 tested, 0.99% active | AID 504766;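 active means inhibition above the mean over all tested compounds plus 3 SD, cut at about 4.2% in these data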;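 further: 0% = DAX1-transfected cells with DMSO and 100% = empty-vector control cells with DMSO; inhibition shows as a rise in luminescence from relieved DAX1 repression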
# Target sequence (P51843 207-470 limits assumed): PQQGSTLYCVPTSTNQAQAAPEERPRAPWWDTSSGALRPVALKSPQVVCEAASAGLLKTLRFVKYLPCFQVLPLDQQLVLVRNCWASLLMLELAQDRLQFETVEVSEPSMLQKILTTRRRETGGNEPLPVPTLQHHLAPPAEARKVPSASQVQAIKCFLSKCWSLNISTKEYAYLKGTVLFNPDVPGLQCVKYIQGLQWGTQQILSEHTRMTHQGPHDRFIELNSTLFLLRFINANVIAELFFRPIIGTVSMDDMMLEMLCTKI
# ssDAF12 agonist: S. stercoralis DAF-12 activation, primary screen. HEK293 ssDAF-12/GRIP1 lit1-tk-luc reporter, luminescence; % of 3 µM dafachronic acid response. activation, % at 6.8 µM. 370,000 tested, 1% active. AID 652126;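 active means activation above the mean over all tested compounds plus 3 SD, cut at about 0.9% in these data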;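 further: 0% = DMSO-only wells and 100% = 3 µM delta7-dafachronic acid wells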
# hcDAF-12 act: activators of H. contortus DAF-12 nuclear receptor. HEK293 hcDAF-12 lit1-tk-luc reporter, luminescence; 0% DMSO, 100% Δ7-dafachronic acid. AID 652067. activation, % at 6.8 µM. 370,000 tested, 1.4% active;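 active means activation above the mean of all tested compounds plus 3 SD, cut at about 5.5% in these data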;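 further: 100% = response to 3 µM Δ7-dafachronic acid high control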
# AHR act: activates the human aryl hydrocarbon receptor; AID 2796; AHR-responsive luciferase reporter cells, luminescence; P35869; activation, % at 5 µM; 320,000 tested, 2.5% active; in the data active means activation above about 47%;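 further: 0% = vehicle wells and 100% = reference agonist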
# AHR act confirm: confirmation of human aryl hydrocarbon receptor activators. activation, % at 9 µM. 2,300 tested, 87% active. AID 2845. shares compounds with AHR act. human cells, AHR-responsive luciferase reporter, luminescence; in the data active means activation above about 49%;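 further: HepG2 hepatoma cells carrying a DRE-driven firefly luciferase reporter; 0% = vehicle wells and 100% = reference agonist wells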
# PXR counter: activates human PXR in AHR activator counter-screen. 2,300 tested, 88% active. shares compounds with AHR act. activation, % at 11.6 µM. cell-based PXR reporter, luciferase luminescence; in the data active means activation above about 11%;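 further: human hepatoma DPX-2 cells expressing full-length human PXR; 0% = DMSO and 100% = reference agonist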
# DAX1 conf: confirmation of human DAX1 (NR0B1) inhibitors | AID 652134 | shares compounds with DAX1 inh-1 | HEK293T StAR-promoter luciferase reporter, SF-1/DAX-1 repression | 2,400 tested, 87% active | inhibition, % at 6.8 µM;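 active means inhibition above the average of every tested compound plus 3 SD, cut at about 3.8% in these data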;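 further: 0% = DAX-1 cells with DMSO and 100% = no DAX-1 control cells with DMSO; active compounds raise luminescence by relieving repression of the StAR reporter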
# Target sequence (P51843 whole entry, looked up): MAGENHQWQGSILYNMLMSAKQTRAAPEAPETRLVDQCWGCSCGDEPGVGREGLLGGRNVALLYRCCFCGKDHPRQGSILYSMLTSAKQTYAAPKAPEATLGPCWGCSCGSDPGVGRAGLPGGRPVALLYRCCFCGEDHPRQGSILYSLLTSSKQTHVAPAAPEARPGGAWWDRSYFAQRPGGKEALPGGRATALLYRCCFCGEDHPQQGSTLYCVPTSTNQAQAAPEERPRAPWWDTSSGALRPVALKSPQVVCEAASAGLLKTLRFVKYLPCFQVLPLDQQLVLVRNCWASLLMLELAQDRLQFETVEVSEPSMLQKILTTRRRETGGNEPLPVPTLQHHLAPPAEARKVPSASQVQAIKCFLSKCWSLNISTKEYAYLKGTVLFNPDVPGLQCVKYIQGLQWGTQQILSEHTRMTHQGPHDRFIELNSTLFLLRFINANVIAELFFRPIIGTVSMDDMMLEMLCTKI
# SF1 mutant ctr: nonselective inhibitor or artifact in SF-1 mutant DAX1 counter-screen; shares compounds with DAX1 inh-1; HEK293 StAR-luciferase, SF-1 AF2 mutant, luminescence; inhibition, % at 6.8 µM; 2,400 tested, 78% active;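 active means inhibition above the mean of all tested compounds plus 3 SD, cut at about 3% in these data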;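 further: 0% = DAX-1 transfected cells with DMSO and 100% = cells without DAX-1 with DMSO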
# LXRb hcDAF ctr: activates human LXR-beta, counter-screen for hcDAF-12 agonists; shares compounds with hcDAF-12 act; HEK293 Gal4-LXR tk-luc reporter, luminescence, 24 h; normalized: DMSO 0%, positive control 100%; activation, % at 6.8 µM; 3,400 tested, under 10 active; AID 743027;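 active means mean percent activation of the reporter above a cutoff set as the average over tested compounds plus their standard deviation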
# hcDAF12 ag: hcDAF-12 agonism, confirmation assay. 3,400 tested, 61% active. HEK293 hcDAF-12 lit1-tk-luc reporter, luminescence; % of Δ7-dafachronic acid response. shares compounds with hcDAF-12 act. activation, % at 6.8 µM;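 active means mean activation across triplicate tests above the threshold derived from the earlier primary screen, cut at about 5.5% in these data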;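 further: 0% = DMSO only wells and 100% = 3 µM Δ7-dafachronic acid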
# hgDAF12 ag: confirmation of H. glycines DAF-12 agonists; 3,300 tested, 80% active; HEK293 GAL4-hgDAF12 luciferase reporter, agonist mode; percent of butyrate response; activation, % at 6.8 µM; shares compounds with hgDAF-12 ag;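 active means mean activation over triplicate wells above the hit cutoff derived from the earlier primary screen, cut at about 11% in these data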;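 further: 0% = DMSO low control and 100% = 2 mM sodium butyrate high control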
# LXRb DAF12 ctr: counter-screen for DAF-12 agonists: agonists of human LXR-beta; shares compounds with hgDAF-12 ag; HEK293 Gal4-LXR luciferase reporter, 24 h; activation, % at 6.8 µM; 3,300 tested, under 10 active; AID 743051;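 active means mean activation of the triplicate above a set limit carried over from the primary screen, none filed active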
# Numbers without * were called inactive; · = no result shown. This is a sample that favours compounds with a hit; in the whole collection about 5.7% have one here.
SMILES,DAX1 inh-1,hgDAF-12 ag,DAX1 inh-2,ssDAF12 agonist,hcDAF-12 act,AHR act,DAX1 conf,SF1 mutant ctr,others
O=C(NCCc1ccccc1)c1ccccc1NC(=O)C1CC=CCC1C(=O)O (centres undefined),4.7*,10.6*,0.2,1.2*,10.6*,3.0,7.6*,7.5*,LXRb hcDAF ctr=0.5;hcDAF12 ag=7.2*
CC(=O)c1c(N2CCN(Cc3ccccc3)CC2)[nH]c(-c2ccccc2)nc1=S,-0.6,0.8,-1.2,-1.3,2.2,4.5,·,·,
Cc1cc(C)nc(SCc2nnc(SCC(=O)Nc3nc(-c4ccccc4)cs3)n2C)n1,-1.2,-0.5,-0.3,-0.6,2.6,7.8,·,·,
Cc1csc(NC(=O)c2cc3ccccc3o2)n1,8.6*,17.5*,-0.7,2.5*,12.0*,21.5,15.1*,6.1*,LXRb hcDAF ctr=1.5;hcDAF12 ag=8.9*;hgDAF12 ag=19.5*;LXRb DAF12 ctr=1.2
O=C(OCc1nc2ccccc2s1)c1cccs1,5.6*,17.3*,4.9*,1.8*,10.1*,16.4,14.8*,6.3*,LXRb hcDAF ctr=1.3;hcDAF12 ag=13.1*;hgDAF12 ag=10.9*;LXRb DAF12 ctr=0.4
COc1ccc(/C=N/Nc2nc3ccccc3s2)cc1O,8.6*,19.7*,-2.8,3.2*,17.9*,·,20.9*,8.1*,LXRb hcDAF ctr=2.4;hcDAF12 ag=19.2*
Brc1cccc(-c2n[nH]c(-c3ccccc3)n2)c1,3.4,14.2*,1.8,1.8*,11.7*,117.5*,·,·,AHR act confirm=127.9*;PXR counter=14.6*;LXRb hcDAF ctr=1.4;hcDAF12 ag=9.6*;hgDAF12 ag=21.4*;LXRb DAF12 ctr=0.8
CC1CCc2sc(C(=O)NCC3CCCO3)cc2C1 (centres undefined),7.2*,14.9*,3.8,-0.1,2.8,·,9.9*,6.5*,hgDAF12 ag=13.1*;LXRb DAF12 ctr=0.6
O=C(N/N=C/c1ccccn1)c1cc(-c2ccccc2Cl)n[nH]1,0.2,0.4,1.2,-1.2,0.4,9.2,·,·,
Nc1ncnc2c1ncn2[C@@H]1O[C@H](CNS(=O)(=O)C2CC2)[C@@H](O)[C@H]1O,0.0,1.9,0.4,-0.6,0.3,·,·,·,
O=C(Nc1ccc(Cl)cc1)c1ccc2nsnc2c1,2.1,18.4*,3.9,0.2,2.8,85.3*,·,·,AHR act confirm=142.7*;PXR counter=11.9*;hgDAF12 ag=15.3*;LXRb DAF12 ctr=0.5
O=C(c1cc(-c2ccccc2)on1)N1CCCC1,6.1*,13.6*,0.0,1.3*,4.1,-1.1,10.9*,4.5*,hgDAF12 ag=15.1*;LXRb DAF12 ctr=0.7
COc1ccc(C(=O)Nc2cccc3nc(C)ccc23)cc1OC,0.0,-1.7,1.2,-1.0,-1.4,4.2,·,·,
Cc1csc(NC(=O)c2ccc(C)c([N+](=O)[O-])c2)n1,5.9*,14.5*,-0.8,0.8,11.6*,17.0,7.7*,4.7*,LXRb hcDAF ctr=1.6;hcDAF12 ag=10.1*;hgDAF12 ag=17.6*;LXRb DAF12 ctr=0.9
O=C(Nc1ccc(S(=O)(=O)N2CCCC2)cc1)c1ccc(OCC2CCCO2)cc1 (centres undefined),-4.3,-2.4,-2.4,-2.6,-3.8,4.8,·,·,
O=C(Nc1ccc(F)c(Cl)c1)c1cc(C2CCCCN2C(=O)C2CC2)on1 (centres undefined),-0.2,-0.2,·,-1.4,-0.1,·,·,·,
O=C(C(c1ccccc1)c1ccccc1)N(Cc1ccco1)C1CCS(=O)(=O)C1 (centres undefined),-0.2,-3.5,0.6,-0.9,-1.9,-1.0,·,·,
Cc1ccc(-c2ccc(S(=O)(=O)N3CCCC3)cc2)cc1,0.3,0.3,-0.6,-0.9,-0.3,-2.5,·,·,
COc1ccccc1-c1cc(C(=O)N/N=C\c2cn(C)nc2C)c2ccccc2n1,0.4,-1.8,-0.3,-2.1,1.9,13.7,·,·,
Cc1ccc(Oc2ccc(NC(=O)c3ccco3)cc2)cc1,-0.8,3.0,0.5,-0.8,-0.6,1.1,·,·,
CNS(=O)(=O)c1cc(NC(=O)c2cccc3cccnc23)ccc1C,-0.8,2.8,-1.4,-0.9,-3.4,38.6,·,·,
Cc1ccc(NC(=O)c2ccccn2)c(Br)c1,8.5*,18.9*,6.4*,3.1*,9.9*,-3.7,15.4*,11.8*,LXRb hcDAF ctr=1.4;hcDAF12 ag=7.9*;hgDAF12 ag=17.9*;LXRb DAF12 ctr=0.9
C/C(=N/NC(=O)c1cccs1)c1cccc(N)c1,5.8*,16.2*,6.0*,-0.5,7.0*,6.3,5.5*,2.4,LXRb hcDAF ctr=0.6;hcDAF12 ag=4.4;hgDAF12 ag=9.9;LXRb DAF12 ctr=0.2
O=C(NC1(C(F)(F)F)NC(=O)N(C2CCCCC2)C1=O)C1CC1 (centres undefined),0.9,-1.4,0.7,-1.7,-0.4,-0.5,·,·,
O=C(NCCSc1ccccn1)c1ccc(Cl)cc1Cl,7.3*,15.2*,1.3,-0.4,4.3,12.0,10.6*,6.6*,hgDAF12 ag=18.3*;LXRb DAF12 ctr=1.0
SMILES,DAX1 inh-1,hgDAF-12 ag,DAX1 inh-2,ssDAF12 agonist,hcDAF-12 act,AHR act,DAX1 conf,SF1 mutant ctr,others
CC1=C(C(=O)N(C)C)CC(CC(=O)NCCCN(C)C)C(=O)N1Cc1ccc(F)cc1 (centres undefined),0.3,2.3,·,-0.5,-0.3,·,·,·,
Cc1ccc(-c2cc(C(=O)Nc3ccc(S(=O)(=O)Nc4onc(C)c4C)cc3)c3ccccc3n2)cc1,-0.5,-0.7,2.7,0.6,0.5,4.2,·,·,
COC(=O)N1C[C@H](OCc2cn(-c3ccc(OC)cc3)nn2)[C@H]2C[C@@H]1c1ccccc1O2,-1.0,-3.7,·,-1.1,0.0,·,·,·,
O=C(c1cc(-c2cccc(O)c2)on1)N1CCOCC1,8.0*,15.6*,0.8,0.9,3.6,-1.3,13.1*,7.1*,hgDAF12 ag=12.0*;LXRb DAF12 ctr=0.7
CC(=O)Nc1ccc(C(=O)CSc2nnnn2C)cc1,0.2,0.9,-0.1,-0.8,-0.5,0.3,·,·,
O=C(/C=C\Nc1ccc2c(c1)OCO2)c1cccs1,9.0*,16.9*,-1.0,1.0*,8.3*,30.9,12.1*,-0.1,LXRb hcDAF ctr=1.8;hcDAF12 ag=10.6*;hgDAF12 ag=12.3*;LXRb DAF12 ctr=1.0
Cc1ccc(-c2cnc3cc(C)nn3c2)cc1,9.7*,17.7*,-1.0,0.0,5.9*,-5.3,11.2*,5.2*,hgDAF12 ag=12.0*;LXRb DAF12 ctr=0.9
CCc1ccc(-c2cc(N)n(-c3ccccc3)n2)cc1,7.3*,17.2*,5.5*,0.6,5.1,·,12.1*,7.2*,hgDAF12 ag=18.3*;LXRb DAF12 ctr=0.9
COC(=O)c1ccccc1NC(=O)C1CC=CCC1C(=O)O (centres undefined),-0.1,-0.5,0.9,-0.7,-0.1,-0.9,·,·,
